Assay results published in PubChem BioAssay (NCI).
Compounds without any hit were thinned out: in the full panel of roughly 79,000, 15% have a hit. Calls of active or inactive are those of the source. Rule as the data show it: active = growth inhibition above about 70%; inactive = the rest.

How the values were obtained:
[1] = NCI Yeast Anticancer Drug Screen. Data for the rad50 strain (AID 155);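 also: 0% = growth of vehicle-only cultures of the same strain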; settings: S. cerevisiae rad50 strain growth inhibition, stronger effect = higher value
In short: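 Yeast carrying a defined DNA repair defect were exposed to test compounds, and growth was compared with vehicle-treated controls to give percent inhibition.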

[2] = NCI Yeast Anticancer Drug Screen. Data for the mec2-1 strain (AID 157); settings: S. cerevisiae mec2-1 strain, stronger effect = higher value
In short: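 Strain: mec2-1 (DNA repair/cell cycle alteration). Compound exposure, then growth measured; inhibition expressed relative to vehicle.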

[3] = NCI Yeast Anticancer Drug Screen. Data for the sgs1 mgt1 strain (AID 161);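 also: 0% = growth of cultures given vehicle only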; settings: S. cerevisiae sgs1 mgt1 strain, stronger effect = higher value
In short: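 Inhibition of yeast growth, normalised to vehicle-treated controls, is reported for a strain bearing genetic alterations in DNA damage repair.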

[4] = NCI Yeast Anticancer Drug Screen. Data for the cln2 rad14 strain (AID 165);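 also: 0% = growth equal to vehicle treated cultures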; settings: S. cerevisiae cln2 rad14 strain, stronger effect = higher value
In short: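 Compounds are applied to the cln2 rad14 yeast strain, and growth is then compared with that of vehicle-treated cultures to give inhibition.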

[5] = NCI Yeast Anticancer Drug Screen. Data for the bub3 strain (AID 167); settings: S. cerevisiae bub3 mutant strain, stronger effect = higher value
In short: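 Compounds were applied to a genetically altered yeast strain carrying a cell-cycle control defect. Growth inhibition was scored against vehicle-treated controls.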

[6] = NCI Yeast Anticancer Drug Screen. Data for the mlh1 rad18 strain (AID 175); settings: S. cerevisiae mlh1 rad18 strain growth inhibition, stronger effect = higher value
In short: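 Read-out is yeast growth inhibition, calculated against vehicle-only controls. The compound was applied to a strain engineered with DNA damage repair alterations.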

[7] = at 5.0 µM (retest, dose inferred, filed as 0.5)
[8] = at 50.0 µM (retest, dose inferred, filed as 5.0)

Measured: growth inhibition

Cc1ccc(O)c(C(c2cc(C)ccc2O)c2ccccc2Cl)c1
active: [1]; [7] 96% | [1]; [8] 99% | [1]; at 50.0 µM 98.2% | [2]; [7] 95% | [2]; [8] 99% | [2]; at 50.0 µM 99.5% | [3]; [7] 91% | [3]; [8] 99% | [3]; at 50.0 µM 99.2% | [4]; [7] 98% | [4]; [8] 99% | [4]; at 50.0 µM 98.6% | [5]; [7] 85% | [5]; [8] 99% | [5]; at 50.0 µM 98.5% | [6]; [7] 97% | [6]; [8] 95% | [6]; at 50.0 µM 99%

Oc1ccccc1C1N(Cc2ccc(Cl)cc2)CCN1Cc1ccc(Cl)cc1
inactive: [1]; [7] 7% | [1]; [8] 57% | [1]; at 50.0 µM 18.2% | [2]; [7] 7% | [2]; [8] 58% | [2]; at 50.0 µM 17.6% | [3]; [7] 20% | [3]; at 50.0 µM 46.5% | [4]; [7] 14% | [4]; [8] 58% | [4]; at 50.0 µM 62.6% | [5]; [7] 22% | [5]; at 50.0 µM 16.4% | [6]; [7] 22% | [6]; at 50.0 µM 18.4%
active: [3]; [8] 93% | [5]; [8] 81% | [6]; [8] 70%

C/C(=N\OS(=O)(=O)O)SC1OC(CO)C(O)C(O)C1O (configuration not stated)
inactive: [1]; [7] 3% | [1]; [8] -17% | [1]; at 50.0 µM 3.1% | [2]; [7] -2% | [2]; [8] -13% | [2]; at 50.0 µM -4.8% | [3]; [7] -1% | [3]; [8] 11% | [3]; at 50.0 µM -7.4% | [4]; [7] -16% | [4]; [8] 18% | [4]; at 50.0 µM -0.95% | [5]; [7] -2% | [5]; [8] -3% | [5]; at 50.0 µM -8.15% | [6]; [7] 6% | [6]; [8] -3% | [6]; at 50.0 µM -11%

CC(C)(Br)C(Br)C(=O)C(Br)C(C)(C)Br (configuration not stated)
inactive: [1]; [7] -1% | [1]; [8] 8% | [1]; at 50.0 µM 52.2% | [2]; [7] -2% | [2]; [8] 26% | [2]; at 50.0 µM 48.6% | [3]; [7] -4% | [3]; [8] 31% | [3]; at 50.0 µM 63.6% | [4]; [7] -2% | [4]; [8] 15% | [4]; at 50.0 µM -7.9% | [5]; [7] -2% | [5]; [8] 40% | [5]; at 50.0 µM 19.6% | [6]; [7] -1% | [6]; [8] 31% | [6]; at 50.0 µM 69%

O=C(O)c1cccc(S(=O)(=O)NN2C(=O)CSC2c2c(O)ccc3ccccc23)c1 (configuration not stated)
active: [3]; [8] 80% | [3]; at 50.0 µM 91.7% | [5]; [8] 86% | [5]; at 50.0 µM 83.5% | [6]; [8] 82% | [6]; at 50.0 µM 95.2%
inactive: [1]; [7] -11% | [1]; [8] 50% | [1]; at 50.0 µM 61.9% | [2]; [7] 0% | [2]; [8] 50% | [2]; at 50.0 µM 61% | [3]; [7] 2% | [4]; [7] -4% | [4]; [8] 57% | [4]; at 50.0 µM 36.9% | [5]; [7] 6% | [6]; [7] -15%

COc1ccc2cc3c4cc(OC)c(OC)cc4ccn3c2c1
inactive: [1]; [7] 3% | [1]; [8] 65% | [1]; at 50.0 µM 33.1% | [2]; [7] -1% | [2]; [8] 58% | [2]; at 50.0 µM 15.3% | [3]; [7] 16% | [3]; at 50.0 µM 62.4% | [4]; [7] 5% | [5]; [7] -1% | [5]; at 50.0 µM 24.2% | [6]; [7] 12%
active: [3]; [8] 81% | [4]; [8] 71% | [4]; at 50.0 µM 80% | [5]; [8] 84% | [6]; [8] 88% | [6]; at 50.0 µM 91.5%

C#CC(O)c1ccc(Cl)cc1Cl (configuration not stated)
inactive: [1]; [7] 9% | [2]; [7] -2% | [3]; [7] 0% | [4]; [7] -1% | [5]; [7] 5% | [6]; [7] 6%
active: [1]; [8] 96% | [1]; at 50.0 µM 99% | [2]; [8] 95% | [2]; at 50.0 µM 99.5% | [3]; [8] 92% | [3]; at 50.0 µM 95.3% | [4]; [8] 94% | [4]; at 50.0 µM 99.2% | [5]; [8] 96% | [5]; at 50.0 µM 99% | [6]; [8] 98% | [6]; at 50.0 µM 99.1%

O=C1C(Cl)=C(Nc2cc(Cl)ccc2Cl)C(=O)c2ccccc21
active: [1]; [8] 99% | [2]; [8] 98% | [2]; at 50.0 µM 97.9% | [3]; [8] 100% | [3]; at 50.0 µM 98.7% | [4]; [8] 95% | [4]; at 50.0 µM 78.8% | [5]; [7] 96% | [5]; [8] 99% | [5]; at 50.0 µM 99.5% | [6]; [8] 98% | [6]; at 50.0 µM 99.5%
inactive: [1]; [7] 45% | [1]; at 50.0 µM 2.45% | [2]; [7] 63% | [3]; [7] 68% | [4]; [7] 20% | [6]; [7] 64%

CC(=O)Oc1c([N+](=O)[O-])cc(-c2ccccc2)cc1[N+](=O)[O-]
inactive: [1]; [7] 18% | [2]; [7] 20% | [2]; at 50.0 µM 56.1% | [3]; [7] 21% | [3]; at 50.0 µM 66.3% | [4]; [7] 9% | [4]; at 50.0 µM 47.5% | [5]; [7] 21% | [5]; at 50.0 µM 62.1% | [6]; [7] 6%
active: [1]; [8] 99% | [1]; at 50.0 µM 78.2% | [2]; [8] 100% | [3]; [8] 99% | [4]; [8] 99% | [5]; [8] 99% | [6]; [8] 99% | [6]; at 50.0 µM 84.6%
